Growth data for 40 compounds are collected here from PubChem BioAssay (NCI).

“And” between values parts separate entries of the source, which are not always exact repeats. Equal entries are not always repeated. About 83,000 compounds went through this panel and 20% of them were active in at least one assay; those are over-represented in the sample as a whole.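 Growth was measured after 48 h exposure to one concentration of compound in 96-well plates. Values under 10 count as active.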 Unmarked numbers belong to inactive results. The source made the active and inactive calls.

The test system of the experiment is MDA-MB-468 breast. The experiment is described as follows: NCI-60 one-dose screen, 48 h (100 = growth as untreated, 0 = no growth, -100 = all killed). To be noted: 10 µM unless noted.
Consider `O=C(CCl)N1c2ccccc2Sc2c1ccc1ccccc21`, for which the growth is 26.4%.

As for `COC(=O)C(N)CSC(c1ccccc1)(c1ccccc1)c1ccccc1` (stereo not given), the growth was 11.5%.

As to `c1ccc(CNc2ncnc3ccc(-c4cnc5[nH]ncc5c4)cc23)cc1`, the growth is 50.7%. In the case of `CCN(CC)CCCC(C)NCC(=O)NC(c1ccc2c(c1)OCO2)c1cc(Cl)c2cccnc2c1O` (stereo not given) it was 16.6%; in that of `CCn1c(SCCc2ccccc2)nnc1-c1nn(-c2ccc(Cl)cc2Cl)c(-c2ccc(Cl)cc2)c1C`, 45.9%. For `N#Cc1c(NC(=O)c2cccc(C(F)(F)F)c2)sc2c1CCC(=O)C2`, the growth was -8.78% (active). Turning to `O=C1NC(=O)C(=Cc2cn(Cc3ccccn3)c3ccccc23)C(=O)N1`, the growth was -51.2% (active).

As for `COc1ccc2c(c1)c(CC(=O)[Se]C)c(C)n2C(=O)c1ccc(Cl)cc1`, the growth is -11.6% (active). Take `CC1O[C@@H]2C[C@@](O)([C@H]1O)n1c3ccccc3c3c4c(c5c6ccccc6n2c5c31)C(=O)NC4=O` (stereo not given in full): the growth is 3.51% (active). For the compound `Cc1cc(-c2cc(C)c(N)cc2C)c(C)cc1N`, the growth was 61%. Under `CCOC(=O)/C(C#N)=C/c1cccc(C)c1` stands 90.9%.

On to `O=C(/C=C/c1ccc2c(c1)OCO2)c1c(O)c2ccccc2oc1=O`, for which the growth is 133%.

Take `Nc1ccccc1NC(=O)c1ccc(NC(=O)C/C=C/c2cccnc2)cn1`: the growth was -19.6% (active). Take `CCOC(=O)C(Nc1ccccc1)C(=O)OCC`: the growth was 104%. In the case of `COc1ccc(/C=C(/C(=O)N2CCCC2)c2cc(OC)c(OC)c(OC)c2)cc1` it was 11.6%.

In the case of `C(=C\c1n(Cc2ccc3ccccc3c2)c(-c2ccccc2)c(-c2ccccc2)[n+]1Cc1ccc2ccccc2c1)/c1ccccc1`, the growth was -70.8% (active).

On to `COc1ccc2[nH]cc(-c3noc(C(=O)c4cn(C)c5ccc(F)cc45)n3)c2c1`, for which the growth is 102%. Under `c1ccc([P+](CCC[P+](c2ccccc2)(c2ccccc2)c2ccccc2)(c2ccccc2)c2ccccc2)cc1` stands 23.7%; under `COc1ccc(C(=O)N2NC(=O)/C(=C/c3ccc(F)cc3)N=C2c2ccccc2)cc1`, 90.6%. For the compound `O=C(Nc1ccc(NC(=O)c2cc(=O)[nH]c3ccccc23)cc1)Nc1cccc(C(F)(F)F)c1`, the growth is 24.6%. With `N#Cc1ccc(-n2cnc(NC(=O)[C@H]3CCN(C#N)C3)c2)cc1`, the growth was -38.1% (active). For the compound `CCN1CC2=C(Nc3nc(SC)[nH]c(=O)c3C2c2cc(OC)c(OC)c(OC)c2)/C(=C/c2cc(OC)c(OC)c(OC)c2)C1` (stereo not given), the growth was 95.8%.

Regarding `C=C1CCc2nc(SCC(=O)O)ccc2N1`, the growth was 97.3%. `CCOC(=O)C1=C(C)Nc2nc3ccccc3n2C1c1cccc(Br)c1` (stereo not given): the growth is 54.2%.

As to `Cc1ccc(NS(=O)(=O)c2ccc(C)cc2)cc1`, the growth was 94.4% and 87.3%.

Consider `CN(C(=O)c1ccccc1)N(C)C(=O)c1ccccc1`, for which the growth is 120%. Turning to `C(=N\Nc1ccc2ccccc2n1)/c1ccccn1`, the growth was -27% (active). On to `O=C1[C@@H]2Cc3c([nH]c4ccccc34)[C@H](c3c(Cl)cccc3Cl)N2C(=O)CN1C1CCN(CC2CCCCC2)CC1`, for which the growth was 47.8%. Take `CNC(=O)c1[nH]cc(-c2ccc(OC)cc2)c1-c1cc(OC)c2c(c1OC)OCO2`: the growth is 97.7%.

As to `C=C(C)[C@@H]1CC[C@]2(C(=O)NC(C)=O)CC[C@]3(C)[C@H](CC[C@@H]4[C@@]5(C)CCCNC(C)(C)[C@@H]5CC[C@]43C)[C@@H]12`, the growth was -20.3% (active).

Turning to `O=c1c2ccccc2nc2n1Cc1nc3ccccc3c(=O)n1C2`, the growth is 90.6%. Regarding `CCCCCCCCCCCCCCCCCC1=NCCN1C(=O)OCCO`, the growth is -67.1% (active).

With `CC(=O)Oc1cc(C)c(OC(C)=O)c(C)c1C`, the growth is 47.1%.

Take `Cn1cc(-c2ccc3c(c2)ncn3-c2ccc(CC(=O)Nc3cc(C(C)(C)C)on3)cc2)cn1`: the growth was 35.5%. `COc1ccc(-c2cc(-c3cc(OC)ccc3OC)nc(SCC(=O)c3ccccc3)c2C#N)cc1`: the growth was 106%.

On to `O=C(NCCCl)Nc1nccnc1OCc1ccc(F)cc1`, for which the growth was 102%. In the case of `CCOC(=O)c1cc(C(=O)c2cc(OC)cc(OC)c2)n2ncccc12`, the growth was 26.3%. Under `Cc1c(O)ccc(SC#N)c1C` stands 112%; under `CC(=O)N1N=C(c2ccc(-n3ccc(C(F)(F)F)n3)c(F)c2)CC1c1ccc[nH]1` (stereo not given), 117%.

As for `O=[N+]([O-])c1ccc(OCCO)cc1`, the growth is 120%.
